Screening results from PubChem.
KinaseGlo FLuc – Kinase-Glo luciferase inhibition (counter-screen) | Q27757 | Kinase-Glo luciferase, ATP luminescence, 8 min | Potency, µM (titrated, usually from 38.3 µM), inactives show top-dose activity change, negative = inhibition, most hits filed as inhibitors | hit rate 0.28% among 200,000; active means well fitted inhibition curve with a large enough effect; inconclusive means small, poorly fitted or top-dose-only effect; further: potency means the concentration at half of the fitted maximal effect; nearly all actives have a fitted effect of over 60% in size
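Luminescence was the read-out, taken after 8-minute incubation at ambient temperature. Luciferase turned over luciferin with 10 uM ATP in imidazole pH 7.2 buffer containing KCl, MgCl2, Tween 20 and BSA.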
KCNH2 3.1 block – KCNH2 3.1 (human) potassium channel inhibition. hit rate 0.95% among 340,000. activity change, % (tested at about 1.8 µM). U2OS KCNH2 3.1, thallium flux FluxOr; hits give low values;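 active means maximum activity change below -70%; inconclusive means maximum activity change from -70% to -50%; inactive means maximum activity change above -50%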;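 further: thallium influx rate constant from kinetic fluorescence after stimulation buffer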
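Thallium flux via FluxOr fluorescence (Red40 quencher, 45 min loading) in U2OS cells virally expressing the KCNH2 3.1 isoform (1.77 x 10^8 /mL virus, overnight at 37 C). Rate constants from 2-min kinetic reads post-stimulation, normalised to positive and negative controls.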
KCNH2 WT inh – inhibitors of human wildtype KCNH2 potassium channel; Q12809; U2OS, BacMam KCNH2, thallium flux FluxOr; hits give low values; activity change, % at 1.84 µM; hit rate 0.37% among 340,000; AID 720551;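 active means maximum activity change below -70%; inconclusive means maximum activity change between -70% and -50%; inactive means maximum activity change above -50%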
Target sequence (Q12809 whole entry, looked up): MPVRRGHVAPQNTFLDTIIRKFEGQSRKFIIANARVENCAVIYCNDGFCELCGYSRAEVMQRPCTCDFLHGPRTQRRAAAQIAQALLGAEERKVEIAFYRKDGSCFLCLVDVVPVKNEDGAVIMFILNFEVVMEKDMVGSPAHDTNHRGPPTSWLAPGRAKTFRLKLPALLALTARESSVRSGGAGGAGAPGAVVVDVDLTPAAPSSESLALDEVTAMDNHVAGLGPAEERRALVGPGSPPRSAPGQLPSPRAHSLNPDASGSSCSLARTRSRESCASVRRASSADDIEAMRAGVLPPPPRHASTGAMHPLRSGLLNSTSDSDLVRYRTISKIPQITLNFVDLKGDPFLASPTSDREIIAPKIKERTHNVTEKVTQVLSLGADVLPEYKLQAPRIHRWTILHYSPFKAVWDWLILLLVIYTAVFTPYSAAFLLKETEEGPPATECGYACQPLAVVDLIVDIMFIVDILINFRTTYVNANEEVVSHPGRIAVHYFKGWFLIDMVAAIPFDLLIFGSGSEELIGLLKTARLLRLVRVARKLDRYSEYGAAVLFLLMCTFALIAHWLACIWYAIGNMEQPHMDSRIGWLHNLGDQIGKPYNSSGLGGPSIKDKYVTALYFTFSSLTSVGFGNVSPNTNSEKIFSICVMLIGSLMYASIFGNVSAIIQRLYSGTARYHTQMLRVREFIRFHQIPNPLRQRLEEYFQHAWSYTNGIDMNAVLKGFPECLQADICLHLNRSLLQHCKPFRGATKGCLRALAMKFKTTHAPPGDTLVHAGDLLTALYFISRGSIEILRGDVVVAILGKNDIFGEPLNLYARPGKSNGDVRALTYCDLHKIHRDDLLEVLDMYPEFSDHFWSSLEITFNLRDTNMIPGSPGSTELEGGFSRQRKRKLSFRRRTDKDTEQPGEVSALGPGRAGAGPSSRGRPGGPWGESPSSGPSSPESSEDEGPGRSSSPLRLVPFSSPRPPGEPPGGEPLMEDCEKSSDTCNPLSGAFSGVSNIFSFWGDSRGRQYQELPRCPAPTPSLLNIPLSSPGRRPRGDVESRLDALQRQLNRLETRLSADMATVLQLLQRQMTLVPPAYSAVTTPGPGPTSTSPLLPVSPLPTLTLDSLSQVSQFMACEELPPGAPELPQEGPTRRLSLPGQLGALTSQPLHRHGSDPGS
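U2OS cells were transduced with wild-type KCNH2 virus (2.03 x 10^8 / mL) for 4 h at room temperature, then cultured overnight at 37 C. Thallium flux was read with FluxOr dye. Rate constants were normalized to DMSO controls.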
An asterisk follows results filed as active; ? = inconclusive; · = not tested or not shown; [ ] = dose if it differs, or a comment. Most compounds without a hit are left out; they make up all but 1.2% or so of the library. On the % scale 0 is the no-effect control and ±100 the full control effect.

SMILES | KinaseGlo FLuc | KCNH2 3.1 block | KCNH2 WT inh
O=C(CSc1nccc(=O)[nH]1)Nc1ccc(N2CCOCC2)cc1 | · | 10 | 0
Cc1cc(C)c(S(=O)(=O)NCc2ccccn2)c(C)c1 | · | 47 | -6
COc1ccc(NC(=O)n2nc(OC(=O)c3cccs3)cc2N)cc1 | · | 23 | -6
C=CCNS(=O)(=O)c1ccc2c(c1)n(C)c(=O)n2C | -1% | -8 | 0
CNc1nc(Cl)c(SC)c(NCc2cccc(OC)c2)n1 | · | -27 | 6
O=C(/C=C1\NC2(CCCC2)Cc2ccccc21)C(=O)N/N=C/c1ccccc1O | -1% | -85* | -22
CC(C)CC1C(=O)N(Cc2cn(CCC3OCCCO3)nn2)CCS(=O)(=O)N1Cc1ccc(-c2ccncc2)cc1 (configuration not stated) | · | -157* | -139*
COc1cc(C(=O)NCc2ncccc2C)ccc1OC1CCN(C(C)=O)CC1 | · | -4 | -3
CCC(=O)Nc1cc(C(=O)O)ccc1Sc1ccccc1 | 3% | -116* | 0
O=C(CCN1CCCCC1)N/N=C/c1ccc(Br)cc1 | 1% | -75* | 3
O=C1c2ccccc2C(=O)C1c1ccnc2ccccc12 | -24% | -13 | -5
Cc1ccc(NC(=O)N2CCc3ccccc3C2)cc1 | -2% | -11 | -6
CC(c1nccs1)N(C)C(=O)CCc1nnc(-c2ccc(-c3ccccc3)cc2)o1 (configuration not stated) | · | -161* | -138*
Cn1c(=O)c2c(nc(Br)n2Cc2ccccc2Cl)n(C)c1=O | 2% | -88* | 1
c1cncc(CNC2CCCc3ccccc32)c1 (configuration not stated) | · | -99* | -18
CC(=O)/C(=N\Nc1ccc(Cl)cc1)Sc1nnc(-c2ccccc2)n1-c1ccccc1 | 0% | 5 | -2
O=C(O)c1[nH]c2c([N+](=O)[O-])cc([N+](=O)[O-])cc2c1C(=O)O | -4%[7.66 µM] | · | ·
O=C(Nc1ccccc1C(=O)O)c1cc(S(=O)(=O)Nc2cccc(F)c2)ccc1Cl | · | -9 | 9
COc1ccc(/C=N/Nc2ncc(-c3ccccc3)cn2)c(OC)c1 | -1% | -29 | -29
Cc1ccc(-n2nnnc2SC(C)C(N)=O)c(C)c1 (configuration not stated) | -1% | -76* | -3
O=c1c(-c2cccs2)nc2cnc(N3CCNCC3)nc2n1-c1ccccc1 | -1% | · | ·
COC(=O)c1cn(C(=O)c2cccc(Br)c2)c2ccccc12 | · | -1 | 18
COc1ccc(/C=C/CN2CCC(n3nccc3NC(=O)C3CC3)CC2)cc1 | · | -35 | 10
COc1cccc(C2N(Cc3ccccc3)C(=O)C2(F)F)c1OC (configuration not stated) | · | 41 | 14
CCOC(=O)CNC(=O)c1cc(-c2ccccn2)nc2c(C)c(Cl)ccc12 | 3% | -168* | -1
SMILES | KinaseGlo FLuc | KCNH2 3.1 block | KCNH2 WT inh
OC(COCc1ccc(Cl)cc1)CN1CCCCC1 (configuration not stated) | · | -5 | 8
Cc1ccc(CCNC(=O)CCn2c(=O)c3cccn3c3ccc(F)cc32)cc1 | · | 8 | -6
O=C(COC(=O)c1ccccc1[N+](=O)[O-])c1ccc(C2CCCCC2)cc1 | 11µM* | 7 | 22
CN(C)c1ccc(CNC(=O)CCc2ccc(S(=O)(=O)N3CCCCCC3)cc2)cc1 | · | 6 | 1
C[C@@H]1CCC(=O)N(C[C@@H](C)CSc2ccc(Br)cc2)CC1 | · | -113* | -1
O=C(CSc1nncn1-c1ccccc1)Nc1ccccc1F | · | -23 | -5
O=C(NC(c1ccccc1)c1ccccc1)C1CCCO1 (configuration not stated) | 0% | 6 | -11
Cc1nccn1CC(O)COc1ccc([N+](=O)[O-])cc1 (configuration not stated) | · | -98* | -5
CC(=O)CCc1ccc(OCCCCN2CCC(Cc3ccccc3)CC2)cc1 | -1% | -94* | 27
CS(=O)(=O)N1CCN(c2ccc(NC(=O)CSc3ccc(Cl)cc3)cc2)CC1 | 18% | 1 | 8
